Laboratory results taken from PubChem BioAssay (EPA / NIEHS).
Inconclusive results are not listed. Activity calls are given as the source filed them. The calls were made as follows, unless noted: active = hit-call score of the fitted dose curve at least 0.9, where 1 is the maximum; inactive = score below 0.9.

How the values were obtained:
[1] = read-out: Tumor necrosis factor receptor 1 (TNFRSF1A), TNFRSF1A (gene 7132); experiment: LTEA_HepaRG_TNFRSF1A: Life Technologies and Expression Analysis (LTEA) Assay for Tumor necrosis factor receptor 1 (TNFRSF1A) using HepaRG (AID 2283535); settings: mRNA level, 48 h; actives raise or lower the signal
In short: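 Differentiated HepaRG cells in serum-free induction medium, exposed 48 h in duplicate to 8 half-log concentrations up to 100 uM in 0.5% DMSO. TNFRSF1A mRNA by Fluidigm TaqMan qRT-PCR, normalized to ACTB, GAPDH, POLR2A; bidirectional fit.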

[2] = read-out: Thyroid Hormone Responsive (THRSP), THRSP (gene 7069); experiment: LTEA_HepaRG_THRSP: Life Technologies and Expression Analysis (LTEA) Assay for Thyroid Hormone Responsive (THRSP) using HepaRG (AID 2283536); settings: mRNA level, 48 h; actives raise or lower the signal
In short: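 THRSP transcript quantified by Fluidigm qRT-PCR against three housekeeping genes after 48 h chemical exposure of HepaRG cells in serum-free induction medium; eight-point half-log series, top 100 uM, 0.5% DMSO vehicle, duplicate wells.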

[3] = read-out: UDP glucuronosyltransferase (UGT1A1), UGT1A1 (gene 54658); experiment: LTEA_HepaRG_UGT1A1: Life Technologies and Expression Analysis (LTEA) Assay for UDP glucuronosyltransferase (UGT1A1) using HepaRG (AID 2283538); settings: mRNA level, 48 h; actives raise or lower the signal
In short: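 Cells are plated, cultured 48 h, switched to serum-free induction medium, then dosed 48 h at eight concentrations (max 100 uM, 0.5% DMSO). RNA is isolated and UGT1A1 expression measured by qRT-PCR; changes versus DMSO are fitted in both directions.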

[4] = read-out: UDP glucuronosyltransferase (UGT1A6), UGT1A6 (gene 54578); experiment: LTEA_HepaRG_UGT1A6: Life Technologies and Expression Analysis (LTEA) Assay for UDP glucuronosyltransferase (UGT1A6) using HepaRG (AID 2283539); settings: mRNA level, 48 h; actives raise or lower the signal
In short: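 Differentiated HepaRG cells, ~100,000/well, were exposed for 48 h in serum-free induction medium with 0.5% DMSO to 8-point half-log series topping at 100 uM, in duplicate. mRNA measured by Fluidigm TaqMan qRT-PCR, normalized to ACTB, GAPDH and POLR2A.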

[5] = read-out: X-box binding protein 1 (XBP1), XBP1 (gene 7494); experiment: LTEA_HepaRG_XBP1: Life Technologies and Expression Analysis (LTEA) Assay for X-box binding protein 1 (XBP1) using HepaRG (AID 2283540); settings: mRNA level, 48 h; actives raise or lower the signal
In short: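 Differentiated human HepaRG cells in serum-free induction medium exposed 48 h in duplicate to eight half-log concentrations up to 100 uM in 0.5% DMSO. XBP1 mRNA measured by Fluidigm TaqMan qRT-PCR, normalized to ACTB, GAPDH, POLR2A; bidirectional fitting against DMSO.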

[6] = LTEA_HepaRG_LDH_cytotoxicity: Cytotoxicity Assessment in the Life Technologies and Expression Analysis (LTEA) Assay (AID 2283563; active = hit-call score of the fitted dose curve at least 0.9, where 1 is the maximum;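 as to AC50: LDH activity released into spent culture medium as a marker of cell death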)
In short: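 Differentiated HepaRG cells in serum-free induction medium, exposed 48 h in duplicate to 8 half-log concentrations up to 100 uM in 0.5% DMSO. Cytotoxicity from LDH measured in spent medium, fit relative to DMSO.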

[7] = ATG_XTT_Cytotoxicity: Cytotoxicity Assessment in the Attagene TRANS-FACTORIAL HepG2 Assay (AID 2283584; active = hit-call score of the fitted dose curve at least 0.9, where 1 is the maximum)
In short: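 HepG2 cells transiently transfected with GAL4-UAS multiple reporter units, dosed 24 h; cytotoxicity read by XTT as loss of signal versus DMSO baseline.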

[8] = TOX21_p53_BLA_p2_viability: Viability Assessment in the Tox21 HCT-116 p53 Agonism Beta-lactamase Assay, Phase 2 (AID 2283591; active = hit-call score of the fitted dose curve at least 0.9, where 1 is the maximum;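 also: compound exposure lasted 16 h at 37 °C; actives lower the ATP signal meaning cytotoxicity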)
In short: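 Cytotoxicity readout: CellTiter-Glo ATP luminescence, 30 min at room temperature, after the beta-lactamase read. Cells were HCT116 exposed 16 h at 37C to compounds pin-transferred at 217-fold dilution from DMSO stocks.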

[9] = biological target: Cellular tumor antigen p53 (Homo sapiens) (UniProt P04637); experiment: TOX21_p53_BLA_p2_ratio: Tox21 HCT-116 p53 Agonism Beta-lactamase Assay, Ratio, Phase 2 (AID 2283592; active = hit-call score of the fitted dose curve at least 0.9, where 1 is the maximum)
In short: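 First, HCT116 reporter cells settle for 5 h at 37C. Next, DMSO compound solutions are pinned in (217-fold dilution) and left 16 h. Finally, CCF4-AM substrate is loaded 2 h at room temperature and the 460/530 nm ratio read.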

[10] = biological target: Cellular tumor antigen p53 (Homo sapiens) (UniProt P04637); experiment: TOX21_p53_BLA_p3_ratio: Tox21 HCT-116 p53 Agonism Beta-lactamase Assay, Ratio, Phase 3 (AID 2283596; active = hit-call score of the fitted dose curve at least 0.9, where 1 is the maximum)
In short: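 Cells were seeded at 4000/well, rested 5 h at 37C, then dosed with DMSO compound solutions (217-fold dilution) for 16 h. CCF4-AM substrate was loaded for 2 h at room temperature, and the 460/530 nm emission ratio was fitted for gain of signal versus DMSO.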

Measured: AC50

Cellular tumor antigen p53 (Homo sapiens), sequence (P04637 whole entry, looked up): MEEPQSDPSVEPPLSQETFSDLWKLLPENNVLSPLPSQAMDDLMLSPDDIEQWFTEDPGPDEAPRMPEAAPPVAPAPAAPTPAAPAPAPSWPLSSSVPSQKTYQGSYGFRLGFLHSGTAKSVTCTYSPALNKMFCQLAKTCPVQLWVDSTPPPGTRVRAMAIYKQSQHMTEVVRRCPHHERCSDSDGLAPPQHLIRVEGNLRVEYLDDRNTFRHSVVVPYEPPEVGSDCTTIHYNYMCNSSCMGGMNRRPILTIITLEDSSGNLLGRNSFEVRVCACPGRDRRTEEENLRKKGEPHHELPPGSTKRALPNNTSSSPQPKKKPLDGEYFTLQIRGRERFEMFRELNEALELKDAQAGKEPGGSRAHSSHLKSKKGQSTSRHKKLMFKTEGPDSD

Cc1nc(-c2ccccn2)ncc1C(=O)Nn1cc(C)c2cc(F)ccc21
inactive: [1] | [2] | [5] | [6]
active: [3] 12 µM | [4] 78.5 µM

C[C@@H](Oc1ccc(CNC(=O)c2cccnc2Oc2ccc3c(c2)OCO3)c(F)c1)C(=O)O
inactive: [1] | [2] | [3] | [4] | [5] | [6]

O=C(NO)C1(NS(=O)(=O)c2ccc(Oc3ccc(F)cc3)cc2)CCOCC1
active: [2] 78.1 µM | [3] 12.2 µM | [4] 77.7 µM
inactive: [1] | [5] | [6]

OC[C@H]1O[C@@](CO)(O[C@H]2O[C@H](CO)[C@@H](O)[C@H](O)[C@H]2O)[C@@H](O)[C@@H]1O
not listed: [8] | [9] | [10]
inactive: all other assays above

COS(C)(=O)=O
inactive: [1] | [2] | [3] | [4] | [5] | [6]

CCCCCCCC1CCC(=O)O1 (centres undefined)
inactive: [1] | [2] | [3] | [4] | [5]

Cc1nccn1-c1ccc(Sc2cccc(C3(C(N)=O)CCOCC3)c2)cc1
active: [1] 7.54 µM | [2] 10.8 µM | [3] 23 µM | [4] 19.1 µM | [5] 7.33 µM | [6] 20.3 µM

COc1cc2c(c(OC)c1OC)-c1ccc(OC)c(=O)cc1[C@@H](NC(C)=O)CC2
active: [2] 0.073 µM | [3] 0.113 µM | [4] 0.237 µM | [5] 0.218 µM
inactive: [1] | [6] | [7]

OC[C@H]1O[C@@H]2O[C@H]3[C@H](O)[C@@H](O)[C@@H](O[C@H]4[C@H](O)[C@@H](O)[C@@H](O[C@H]5[C@H](O)[C@@H](O)[C@@H](O[C@H]6[C@H](O)[C@@H](O)[C@@H](O[C@H]7[C@H](O)[C@@H](O)[C@@H](O[C@H]1[C@H](O)[C@H]2O)O[C@@H]7CO)O[C@@H]6CO)O[C@@H]5CO)O[C@@H]4CO)O[C@@H]3CO
not listed: [8] | [9] | [10]
inactive: all other assays above

NC(N)=O
not listed: [8] | [9] | [10]
inactive: all other assays above

CNC(C)=O
not listed: [8] | [9] | [10]
inactive: all other assays above

NC(=O)N(O)[C@@H]1COc2cc(OCc3ccccc3)ccc21
inactive: [1] | [2] | [3] | [4] | [5] | [6]

CCCC(CCC)C(=O)O
not listed: [8] | [9] | [10]
inactive: all other assays above

OCCNCCO
inactive: [1] | [2] | [4] | [6] | [7]
active: [3] 9.92 µM | [5] 50 µM

OCc1ccccc1
inactive: [1] | [2] | [3] | [4] | [5] | [6]

OCC(CO)(CO)CO
not listed: [8] | [9] | [10]
inactive: all other assays above

OCCOCCOCCO
inactive: all assays above

CCCCOC(=O)c1ccccc1
not listed: [7] | [8]
inactive: all other assays above

OCc1c[nH]c2ccccc12
active: [9] 86.5 µM
inactive: [7] | [8] | [10]

CCCCC(CC)C(=O)OCCOCCOCCOC(=O)C(CC)CCCC (centres undefined)
active: [1] 78.2 µM
not listed: [7]
inactive: all other assays above
